Assay outcomes: PubChem BioAssay, National Center for Advancing Translational Sciences (NCATS)
PTAP TSG101 blk – blocks PTAP/TSG101 interaction to inhibit HIV-1 budding. Potency, µM (doses to about 115 µM), for the others: top-dose activity change, negative = inhibition, most hits filed as inhibitors. Q99816. 340,000 tested, under 10 active. Fluorescence polarization, FITC-PTAP peptide / Tsg101 binding; active = well fitted inhibition curve with a large enough effect in the main read-out, with a control signal flat, not every such curve was filed as active; inconclusive = small, poorly fitted or top-dose-only effect, or effect the other way, or a change in a side signal; inactive = no such curve, though single readings can be large or run the other way; also: potency is read from the fitted curve at half-maximal effect; % of control where 0% means no effect
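Steps: Tsg101 binding domain dispensed (10 uM final), compounds pinned in DMSO, FITC-labeled PTAP-motif peptide added (50 nM final); after 20 min binding at room temperature, polarization measured.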
uPA surface inh – blocks generation of uPA at the cell surface; cell surface uPA generation assay, qHTS; Potency, µM (doses to about 38.3 µM), for the others: top-dose activity change, negative = inhibition, most hits filed as inhibitors; 330,000 tested, 0.31% active; active = well fitted inhibition curve with a large enough effect; inconclusive = small, poorly fitted or top-dose-only effect; inactive = no such curve, though single readings can be large or run the other way; tested in mouse RAW 264.7 cells; also: potency is read from the fitted curve at half-maximal effect; % is scaled to controls: 0 for no effect and ±100 for the full control effect; nearly all actives have a fitted effect of over 55% in size
VDR inh – blocks the human vitamin D receptor | P11473 | VDR-SRC2-3 peptide fluorescence polarization, 2 h | Potency, µM, inactives show max response, negative = inhibition, hits mostly inhibitors | 400,000 tested, 0.93% active; also: potency is read from the fitted curve at half-maximal effect; % is scaled to controls: 0 for no effect and ±100 for the full control effect
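After 23 nl compound addition and a short centrifugation, plates sat for 2 hours at ambient temperature; polarization of fluorescence then indicated loss of VDR binding to peptide SRC2-3.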
TSHR antagonist – blocks TSH signaling through the human TSH receptor. P16473. AID 504810. 330,000 tested, 0.2% active. TSHR-expressing cells, TSH-stimulated cAMP HTRF, 2 h; hits give low values. activity change, negative = inhibition, % at 11.5 µM;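 active = activity change below a set negative limit, meaning inhibition stronger than a set level, cut at about -70% in these data; inconclusive = activity change between two set negative limits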; also: % is scaled to controls: 0 for no effect and ±100 for the full control effect
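Inhibition of cAMP made by TSHR-expressing cells under TSH stimulation (4nM final, EC80; 2 h, 37 deg C) is quantified with a one-step lysis HTRF kit, anti-cAMP cryptate versus cAMP-d2.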
PLK1 PBD block – PLK1 (human) polo-box domain binding inhibition | P53350 | Plk1 PBD binding of FITC phosphopeptide, fluorescence polarization | Potency, µM, for inactives: max response, negative = inhibition, most hits filed as inhibitors | 360,000 tested, 2.8% active; also: potency is read from the fitted curve at half-maximal effect; series mostly up to about 57 µM; % is scaled to controls: 0 for no effect and ±100 for the full control effect; nearly all actives have a fitted effect of over 65% in size
Target sequence (P53350 whole entry, looked up, the tested form may be a part): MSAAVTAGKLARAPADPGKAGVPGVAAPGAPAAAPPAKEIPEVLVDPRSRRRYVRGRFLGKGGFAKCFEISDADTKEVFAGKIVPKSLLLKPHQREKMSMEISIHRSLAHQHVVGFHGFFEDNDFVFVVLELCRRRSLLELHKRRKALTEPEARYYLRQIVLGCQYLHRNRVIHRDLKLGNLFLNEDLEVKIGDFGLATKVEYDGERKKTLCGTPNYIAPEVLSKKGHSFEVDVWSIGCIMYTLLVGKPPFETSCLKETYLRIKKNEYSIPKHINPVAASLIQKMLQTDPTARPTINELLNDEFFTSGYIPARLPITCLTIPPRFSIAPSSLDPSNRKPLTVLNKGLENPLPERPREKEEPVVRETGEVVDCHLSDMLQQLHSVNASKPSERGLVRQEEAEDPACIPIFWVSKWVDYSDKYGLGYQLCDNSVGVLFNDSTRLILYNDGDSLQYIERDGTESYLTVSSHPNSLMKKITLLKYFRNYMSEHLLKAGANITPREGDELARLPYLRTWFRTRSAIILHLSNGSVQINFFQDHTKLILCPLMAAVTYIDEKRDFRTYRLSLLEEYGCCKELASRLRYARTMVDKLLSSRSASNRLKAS
Numbers without * were called inactive; u = inconclusive; x = no result given; ! = not active in a repeat. Compounds with a hit are over-represented: about 3.1% of the library has one in this group of screens. Unless noted, calls follow the shape of the dose curve; as a rule, active = well fitted curve in the direction sought with a large enough effect; inconclusive = small, poorly fitted or top-dose-only effect, or another doubt; inactive = no such curve, though single readings can be large; an effect the other way counts as inactive or inconclusive.

SMILES	PTAP TSG101 blk	uPA surface inh	VDR inh	TSHR antagonist	PLK1 PBD block
Cc1ccccc1-c1nc(SCC(=O)NCc2ccc(F)cc2)c2c(=O)n(C)c(=O)n(C)c2n1	x	x	-2%	x	x
Cc1ccc(-c2nc3ccccc3[nH]2)cc1NC(=O)c1ccc2c(c1)OCO2	-3%	-3%	-2%	2	-7%
COC(=O)CC1C(=O)NC2CCCCC2N1C(=O)CCl (stereo not drawn)	1%	-5%	-16%	12	5%
Brc1c(OCCOCCn2cncn2)ccc2ccccc12	-1%	0%	-6%	5	17µM*
Cc1nc(C)c(C(=O)N(c2ccccc2F)C(C(=O)NCC2CCCO2)c2ccccc2)s1 (stereo not drawn)	-2%	x	u	-2	27µM*
COc1ccc(NC(=O)c2sc(=S)[nH]c2N)cc1	0%	0%	50µM*	-3	u
COc1ccc(F)cc1S(=O)(=O)n1cc(C)nc1-c1ccccc1	-4%	0%	u	0	4.2µM*
CC1CC(C)CN(C(=O)COC(=O)Cc2ccc(Cl)cc2)C1 (stereo not drawn)	0%	-3%	11%	1	-3%
Cc1ccc(C(=O)COC(=O)COc2ccc(C)c(C)c2)cc1	-1%	-15%	-2%	4	-5%
NC(=O)c1ccc[n+](CCC[n+]2cccc(C(N)=O)c2)c1	-9%	1%	1%	-4	u
CCOC(=O)C1(C)C=C(Nc2ccc(C)cc2)C(=O)N1c1ccccc1 (stereo not drawn)	x	x	-8%	x	x
CCCCOc1ccc(Nc2cc(Cl)ccc2C(=O)O)cn1	-8%	3%	-15%	-27	24µM*
COc1cccc(-c2nc(-c3ccccn3)no2)c1OC	-1%	-4%	-4%	17	7.5µM*
O=C(Nc1ccc(Cl)cc1)Nc1ccc(Br)cn1	-3%	-1%	-22%	1	30µM*
O=C(C=Cc1ccc2c(c1)OCO2)c1ccccc1	0%	0%	40µM*	x	-5%
Cc1c(C)c2cc(Cl)c(OC(C)C(=O)NCCN3CCOCC3)cc2oc1=O (stereo not drawn)	-3%	-1%	u	-5	24µM*
CCOc1ccc(NC(=O)CSC2=Nc3ccccc3C3=NC(CC(=O)NCc4ccc5c(c4)OCO5)C(=O)N23)cc1 (stereo not drawn)	x	x	5%	x	x
CSc1cnn(-c2ccccc2)c(=O)c1SC	-6%	x	7%	20	u
O=C(CN1C(=O)C(=O)N(CCC2=CCCCC2)C1=O)c1c[nH]c2ccccc12	-5%	9%	7%	x	-3%
CN(Cc1ccccc1)C(=O)[C@H](Cc1ccc2ccccc2c1)NC(=O)[C@@H]1CCCN1C(=O)Nc1ccccc1[N+](=O)[O-]	x	x	10%	x	x
O=C(OCn1ncc(Br)c(Br)c1=O)c1ccccc1Cl	1%	-6%	22µM*	-5	19µM*
O=c1c2ccccc2c(=O)n(-c2ccccc2)n1CCCCBr	-6%	3%	11%	x	-5%
Cn1ccc2c(N3CCCCCC3)cc3c(c21)C1CCC3C1 (stereo not drawn)	x	x	x	x	2%
COc1ccc(-c2[nH][nH]c(=O)c2NC(=O)c2ccc(C)cc2)cc1	x	x	x	x	-6%
OC1(c2cccc(C(F)(F)F)c2)CCNCC1	-3%	3%	-9%	1	0%
SMILES	PTAP TSG101 blk	uPA surface inh	VDR inh	TSHR antagonist	PLK1 PBD block
Cc1ccc(CNc2ncnc3onc(C)c23)cc1	x	x	18%	x	x
N[C@@H](CSS(=O)(=O)O)C(=O)O	x	x	10µM*!	x	x
N#Cc1ccccc1OCc1cn(CC(=O)c2ccc(O)cc2)nn1	2%	1%	u	x	24µM*
CCOC(=O)c1c(NC(=S)Nc2ccc(OC)cc2)sc2c1CCCCC2	-1%	-2%	-17%	4	-27%
CN(C)c1ccc2cc(S(=O)(=O)O)cc(O)c2c1	2%	-2%	50µM*	x	u
O=C(/C=C/c1ccccc1)c1cccs1	x	x	11µM*	x	x
CN1C(=O)C(C)(C)c2cc(S(=O)(=O)NCc3ccc(C(=O)Nc4ccc(Cl)cc4)cc3)ccc21	x	x	-2%	x	x
Cc1ccc(-n2c(=S)[nH]c3sc4c(c3c2=O)CCC4)cc1	-2%	0%	6%	43	24µM*
COc1ccc(NC(=O)/C(Cl)=C(/Cl)S(=O)(=O)Cc2ccccc2)cn1	-2%	-5%	35µM*	u	5.3µM*
Cc1cc(C)cc(N(CC(=O)NCC2CCCO2)C(=O)CN2C(=O)COc3ccccc32)c1 (stereo not drawn)	-4%	x	-18%	6	30µM*
CCOC(=O)c1c(NC(=O)c2ccco2)sc2c1CCCC2	-4%	0%	u	-4	27µM*
CC1(C)C(=O)C=C[C@]2(C)C1CC(=O)[C@]1(C)C2CC[C@@]2(C)C(c3ccoc3)OC(=O)C3O[C@@]321 (stereo partly drawn)	x	x	20µM*	x	x
Oc1ccc(N=Nc2c(O)ccc3ccccc23)cc1	-4%	-26%	-9%	8	-9%
Oc1c(Cl)cc(Cl)cc1Sc1cc(Cl)cc(Cl)c1O	x	x	28µM*	-92*	x
Cc1nc(-c2ccc(S(=O)(=O)Nc3ccc(C#N)cc3)cc2)co1	x	x	7%	x	x
Cc1cn(C)c(CC(=O)Nc2cccc(Cl)c2C)c1C(=O)O	x	x	11%	x	x
COC(=O)C[C@H](NC(=O)[C@H](C)NC(=O)[C@@H](NC(=O)OCc1ccccc1)C(C)C)C(=O)CF	x	x	14%	x	x
CC(C)CCOc1ccc(N)cc1	x	x	1%	x	x
CNc1ccc(Br)cc(C(=O)/C=C/c2ccc3c(c2)OCO3)c1=O	-1%	-4%	79µM*	2	19µM*
CCOC(=O)c1c(NC(=O)CSc2ncccn2)sc2c1CCN(Cc1ccccc1)C2	-3%	-6%	-11%	-8	24µM*
CC(C)COc1cccc(-c2cc(C(=O)Nc3ccon3)c3ccccc3n2)c1	-1%	3%	-8%	-119*	-2%
COc1cc(/C=C2\C(=O)N(CCC#N)N=C2C)ccc1OCC(=O)Nc1ccccc1	-1%	-2%	u	4	1.3µM*
COc1ccc(-c2csc(/C(C#N)=C\c3ccc(OC)c([N+](=O)[O-])c3)n2)cc1	u	1%	-2%	-2	-5%
CC1NC(=O)c2ccccc2-n2c1nc1cc(F)ccc1c2=O (stereo not drawn)	x	x	x	3	x
COc1ccccc1-n1c(SCC(=O)O)nc2c(sc(=S)n2-c2ccc(C)c(C)c2)c1=O	-5%	3%	5%	0	-10%
SMILES	PTAP TSG101 blk	uPA surface inh	VDR inh	TSHR antagonist	PLK1 PBD block
COc1cccc(/C=N/Nc2ccnc(=O)[nH]2)c1O	1%	-11%	-10%	-11	1%
Cc1ccc(C)c(NC2=C(c3ccc(C(F)(F)F)cc3)C(=O)c3ccccc32)c1	x	x	22%	x	x
COc1ccc(N(C(=O)c2ccccc2)S(=O)(=O)c2cccs2)cc1	-2%	-13%	22µM*	6	19µM*
CC(=O)N1CCc2cc(S(=O)(=O)CCC(=O)Nc3ccccc3F)ccc21	-5%	-16%	-7%	-1	24µM*
COc1ccc(C(=S)N2CCN(c3ccccc3C)CC2)cc1OC	0%	-4%	u	x	24µM*
Cc1cccc(N2CCN(C(=O)Cn3ncc4c5ccccc5n(C)c4c3=O)CC2)c1C	x	x	9%	x	x
